Source: PubChem
Compounds with a hit are over-represented: about 12% of the library has one in this group of screens.
PLK1 PBD inh: inhibitors of human PLK1 polo-box domain binding. 360,000 tested, 2.8% active. AID 720504. P53350. Plk1 PBD binding of FITC phosphopeptide, fluorescence polarization. Potency, µM, for inactives: max response, negative = inhibition, most hits filed as inhibitors; also: potency is read from the fitted curve at half-maximal effect; series mostly up to about 57 µM; % is scaled to controls: 0 for no effect and ±100 for the full control effect; nearly all actives have a fitted effect of over 65% in size
JMJD2A Tudor: blocks the human JMJD2A Tudor domain; AlphaScreen JMJD2A-Tudor / H3K4me3 peptide binding; 390,000 tested, 4.4% active; Potency, µM (doses to about 114 µM), for the others: top-dose activity change, negative = inhibition, actives largely listed as inhibitors; AID 504339; also: potency is read from the fitted curve at half-maximal effect; % is scaled to controls: 0 for no effect and ±100 for the full control effect; nearly all actives have a fitted effect of over 50% in size
HP1b binding inh: blocks HP1-beta chromodomain binding to methylated histone tails. Potency, µM (highest dose often 114 µM), for the others: top-dose activity change, negative = inhibition, most hits filed as inhibitors. 390,000 tested, 0.56% active. AlphaScreen HP1-beta / biotin-H3K9me3 peptide binding; also: potency is read from the fitted curve at half-maximal effect; nearly all actives have a fitted effect of over 70% in size
Target sequence (P83916 whole entry, looked up): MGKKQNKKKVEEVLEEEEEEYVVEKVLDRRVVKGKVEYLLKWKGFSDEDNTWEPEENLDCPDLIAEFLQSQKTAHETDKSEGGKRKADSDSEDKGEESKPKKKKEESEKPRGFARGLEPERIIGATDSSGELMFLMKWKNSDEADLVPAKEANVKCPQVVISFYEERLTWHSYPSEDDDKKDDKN
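Compound inhibition of the preformed complex between 50 nM HP1-beta and 50 nM biotinylated H3K9me3 peptide was read by AlphaScreen. Buffer was PBS pH 7.4 with 0.01% Tween-20. Incubations ran 30 min at room temperature, with 10 ug/mL donor/acceptor beads.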
BAZ2B block: BAZ2B (human) inhibition | 360,000 tested, 4.4% active | AlphaScreen BAZ2B-H3K14Ac peptide displacement | Potency, µM (highest dose often 114 µM), inactives show at the highest dose activity change, negative = inhibition, usual class: inhibitors | Q9UIF8; also: potency is read from the fitted curve at half-maximal effect; % is scaled to controls: 0 for no effect and ±100 for the full control effect; nearly all actives have a fitted effect of over 60% in size
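Compounds, titrated to a top concentration of 110 uM, were incubated 30 min at room temperature with preformed BAZ2B/acetyl-K14 H3 peptide complex (50 nM each). Proximity signal was measured by AlphaScreen after 20 min with beads.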
PI5P4K alpha inh: inhibitors of human PI5P4K alpha. P48426. PI5P4Kalpha enzyme, ADP-Glo luminescence, 60 min; stronger effect = lower value. max response, %. 330,000 tested, 1.2% active; active = max response of -50% or lower; inconclusive = between -30% and -50%; inactive = -30% or higher; also: value at the top dose of about 77 µM; % is scaled to controls: 0 for no effect and ±100 for the full control effect
Target sequence (P48426 whole entry, looked up): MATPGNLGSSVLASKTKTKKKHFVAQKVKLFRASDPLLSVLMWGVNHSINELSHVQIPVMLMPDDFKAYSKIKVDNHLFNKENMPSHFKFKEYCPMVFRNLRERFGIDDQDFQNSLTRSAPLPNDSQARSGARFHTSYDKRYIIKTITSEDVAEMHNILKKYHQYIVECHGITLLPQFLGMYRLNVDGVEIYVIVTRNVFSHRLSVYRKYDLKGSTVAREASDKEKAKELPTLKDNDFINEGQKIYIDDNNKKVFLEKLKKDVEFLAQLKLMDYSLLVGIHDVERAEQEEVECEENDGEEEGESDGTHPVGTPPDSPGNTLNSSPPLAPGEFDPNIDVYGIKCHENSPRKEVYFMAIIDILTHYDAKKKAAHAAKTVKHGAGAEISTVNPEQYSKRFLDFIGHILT
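qHTS, 1536-well: enzyme/substrate mix, compound by pin tool, 5 microM ATP final; RT 60 min; ADP-Glo reagents 1 (45 min) then 2 (30 min); luminescence.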
G9a inh-1: blocks human histone lysine methyltransferase G9a. G9a H3K9 monomethylation, AlphaScreen, 2 h. 350,000 tested, 8.8% active. Potency, µM (top dose mostly 102 µM), inactives show at the top dose activity, negative = inhibition, most hits filed as inhibitors; also: potency is read from the fitted curve at half-maximal effect; % is scaled to controls: 0 for no effect and ±100 for the full control effect; nearly all actives have a fitted effect of over 75% in size
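Readings reflect AlphaScreen signal from monomethyl-H3K9 antibody detection. HMT at 20 nM; substrate b-H3K9 500 nM; cofactor SAM 20 uM; 2 h RT reaction; compounds tested as titrations in qHTS with 15 min preincubation.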
G9a inh-2: confirmation of human histone methyltransferase G9a inhibitors | AID 588344 | Potency, µM, actives largely listed as inhibitors | shares compounds with JMJD2A Tudor | 370 tested, 89% active | G9a H3K9 monomethylation, AlphaScreen, 2 h; also: potency is read from the fitted curve at half-maximal effect; nearly all actives have a fitted effect of over 65% in size
ADP-Glo interf: interferes with ADP-Glo detection without enzyme present; AID 743285; shares compounds with PI5P4K alpha inh; 1,100 tested, under 10 active; Potency, µM (series often up to 76.9 µM), inactives show at the top dose activity change, negative = inhibition, usual class: inhibitors; ADP-Glo detection counter-screen, luciferase luminescence, no enzyme
TbPYK confirm: Trypanosoma brucei pyruvate kinase inhibition, cherry-pick confirmation. shares compounds with PLK1 PBD inh. recombinant TbPYK, Kinase-Glo ATP luminescence. Potency, µM (top dose mostly 76.9 µM), for the others: at the top dose activity change, negative = inhibition, most hits filed as inhibitors. 890 tested, 67% active; also: potency is read from the fitted curve at half-maximal effect; % is scaled to controls: 0 for no effect and ±100 for the full control effect; nearly all actives have a fitted effect of over 70% in size
TbPYK orthogonal: inhibits T. brucei pyruvate kinase in orthogonal ADP-Glo assay; shares compounds with PLK1 PBD inh; recombinant TbPYK, ADP-Glo luminescence, 60 min; Potency, µM (series often up to 76.9 µM), for inactives: at the top dose activity change, negative = inhibition, hits mostly inhibitors; 890 tested, 62% active; AID 720584; also: potency is read from the fitted curve at half-maximal effect; % is scaled to controls: 0 for no effect and ±100 for the full control effect; nearly all actives have a fitted effect of over 75% in size
Active calls of the source: *; ? = inconclusive; . = no result given; ! = not confirmed by another sample; [ ] = remark or other dose. Unless noted, calls follow the shape of the dose curve; as a rule, active = well fitted curve in the direction sought with a large enough effect; inconclusive = small, poorly fitted or top-dose-only effect, or another doubt; inactive = no such curve, though single readings can be large; an effect the other way counts as inactive or inconclusive.

SMILES	PLK1 PBD inh	JMJD2A Tudor	HP1b binding inh	BAZ2B block	PI5P4K alpha inh	G9a inh-1	TbPYK confirm	TbPYK orthogonal	others
O=C(C/C=N\OCc1c(Cl)cccc1Cl)Oc1ccc(Cl)cc1Cl	-4%	8%	37%	-5%	-11	?	.	.
N#Cc1cccc(NC(=O)N2CC[C@@]3(CCCN(C(=O)Oc4ccccc4)C3)C2)c1	.	.	.	.	.	6%[12.7 µM]	.	.
c1cc2c(c(NC3=NCCN3)c1)CCCC2	.	.	.	.	.	19%[59 µM]	.	.
Cc1ccc(OCC(=O)Nc2ccc(Cl)cc2C(=O)c2ccccc2)c(Br)c1	.	-2%	57%	3%	.	7%[59 µM]	.	.
Cc1cccc2c1=NC(=O)/C(=C/c1c(O)[nH]c(=O)[nH]c1=O)C=2	7.5µM*	-21%	9%	?	-54*	10µM*	25µM*	?
CC(C)(C)OC(=O)N1CC(O)CC1C(=O)OCC(=O)c1ccc(-c2ccccc2)cc1 (centres undefined)	-1%	?	28%	-33%	0	?	.	.
Cc1ccc(/C=C2\C(=O)NC(=S)N(c3ccc(F)cc3)C2=O)s1	1.3µM*	-34%	11%	45µM*	-82*	6.3µM*	13µM*	?
Brc1c(Br)c(Br)c2n[nH]nc2c1Br	.	.	.	.	.	19%[59 µM]	.	.
COc1ccc(C(c2nnnn2-c2ccc3c(c2)OCCO3)N2CCC(n3c(=O)[nH]c4ccccc43)CC2)cc1 (centres undefined)	-3%	.	.	.	-3	.	.	.	ADP-Glo interf=4%
CCC(C)C1N=C(c2ccccc2)c2cc(Cl)ccc2N(CC(=O)NCc2ccco2)C1=O (centres undefined)	-4%	-7%	69%	7%	-6	4%	.	.
COc1ccc(CN2C(=O)NC(=O)/C(=C\c3ccco3)C2=O)cc1	1.2µM*	45µM*	?	28µM*	-77*	28µM*	28µM*	?
Cn1cc(C(=O)NCc2ccccc2)c2ccccc21	1%	4%	10%	-1%	-2	10%	.	.
COC(=O)C1=C(c2ccc(F)cc2F)C[C@@H]2CC[C@H]1N2C(=O)NC1Cc2ccccc2C1	-13%	-29%	12%	3%	-84*	8%[0.501 µM]	.	.	ADP-Glo interf=-2%
COc1ccc(NC(=S)NC2CC3CCC(C2)N3Cc2ccco2)cc1 (centres undefined)	5%	-15%	25%	?	0	12%	.	.
CC(C)C[C@H]1CNC(=S)N1CC1CCN(CC2CCC(C(C)(C)C)CC2)CC1 (some centres undefined)	-6%	-31%	47%	.	-17	.	.	.
O=C1NC(=O)N(CCc2ccc(F)cc2)C(=O)/C1=C/c1ccco1	1.1µM*	40µM*	35µM*	10µM*	-75*	10µM*	32µM*	?
CCCn1c(C)c(C(=O)c2cccc3ccccc23)c2ccccc21	-1%	-18%	29%	-4%	11	-34%[59 µM]	.	.
Cc1ccc(-c2nc(N3CCOCC3)s[n+]2-c2ccccc2)cc1	6µM*	8.9µM*	?	?	-69*	0.89µM*	0.22µM*	0.56µM*
CC1=NNC(=O)C1Br (centres undefined)	9.5µM*	89µM*	14µM*	.	-14	.	3.2µM*	5µM*
FC(F)(F)c1cccc(NC2=NCCS2)c1	-16%	.	.	.	6	.	.	.
CCOC(=O)Nc1ccc(NCc2ccc(F)cc2)nc1N	7.5µM*	56µM*	?	71µM*	-50*	1.2µM*	4.5µM*	11µM*	ADP-Glo interf=-5%
COc1ccccc1N1CCN(Cc2ccc(Br)cc2)CC1	-7%	-33%	21%	?	6	?	.	.
Cc1ccc(/C=C2\C(=O)NC(=S)N(c3ccccc3F)C2=O)s1	1.2µM*	71µM*	?	50µM*	-111*	?	7.9µM*	11µM*
Cc1ccccc1-n1c(/C=C/c2ccccc2F)nc2ccccc2c1=O	.	-4%	58%	3%	.	-4%[59 µM]	.	.
NCC(O)c1cccc(O)c1 (centres undefined)	.	.	.	.	.	-4%[12.7 µM]	.	.
SMILES	PLK1 PBD inh	JMJD2A Tudor	HP1b binding inh	BAZ2B block	PI5P4K alpha inh	G9a inh-1	TbPYK confirm	TbPYK orthogonal	others
O=C1NCCOC(=O)[C@H](Cc2ccc(F)cc2)CC/C=C/C[C@@H]1CC(=O)N(CCO)Cc1ccccc1	-8%	-11%	44%	.	-2	.	.	.
Cc1ccc(-c2nnc(Nc3ccc(O)cc3)c3ccccc23)cc1S(=O)(=O)N1CCOCC1	.	?	13%	-20%	.	4%[59 µM]	.	.
O=c1c2ccccc2nc(-c2ccco2)n1-c1ccccn1	-9%	-26%	8%	11%	1	-3%	.	.
CN1C(=O)C(=Cc2ccccc2OS(=O)(=O)c2ccccc2)C(=O)N(C)C1=O	5.3µM*	-31%	51%	?	-2	.	20µM*	?
CCOC(=O)C1CCN(/C=C2/C(=O)NC(=S)N(c3ccccc3F)C2=O)CC1	0%	1%	13%	-10%	-22	.	.	.
CCSC(=O)N1CCCCCC1	4%	-1%	30%	2%	9	-13%[0.501 µM]	.	.
Nc1c(Br)cc2c3c(cccc13)-c1ccccc1-2	-21%	45%	78%	.	16	.	.	.
Cc1c(OCC(F)(F)F)ccnc1CS(=O)c1nc2ccccc2[nH]1 (centres undefined)	27µM*	?	23%	35µM*	-67*	6.7µM*!	.	.	G9a inh-2=0.5*;ADP-Glo interf=-4%
Cc1cc(=O)oc2c1c(C)nn2-c1nn[nH]n1	11µM*	14µM*	?	40µM*	?	0.71µM*	.	.	G9a inh-2=0.36*
Cc1cccc(N2C(=O)/C(=C/N3CCN(C(=O)c4ccco4)CC3)C(=O)NC2=S)c1	?	-18%	17%	-3%	?	?	.	.
COCCCNC(=S)NNC(=O)c1ccc(C(C)(C)C)cc1	7%	-7%	52%	-2%	2	.	.	.
COc1ccc(N2C(=O)CS(=O)C(c3ccccc3)C2=O)cc1 (centres undefined)	2.4µM*	8.9µM*	13µM*	?	-20	0.71µM*	13µM*	25µM*
